Assay results from PubChem BioAssay AID1159580 (chemical genetic matrix, 2015).
The whole screen tested about 5,500 compounds, of which about 2,000 (36%) were called active. About 18% were inconclusive and are not listed. Cut-off read from the data, not from the text of the source: active = normalized growth mostly below about 0.91 (no sharp cut-off); inconclusive = no clear call, values can overlap the other calls; inactive = mostly above about 0.92. This is one part of the list.

Assay: chemical genetic growth profiling, strain panel (AID 1159580);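 note: tested at 20 µM; growth read once vehicle control cultures reached saturation at 30 °C; 1 = growth at the plate median or of vehicle wells; lower values mean less growth of the strain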
Settings: S. cerevisiae deletion strains, growth OD

Measured: normalized growth

O=C(/C=C/Sc1nc2ccccc2s1)c1ccc(Cl)cc1
active: locus YHR030C, strain SLT2, hits give low values 0.697 | locus YLR113W, strain HOG1, hits give low values 0.593 | locus YPL256C, strain CLN2, hits give low values 0.72
inactive: locus YAR019C, strain CDC15, hits give low values 0.977 | locus YBL105C, strain PKC1, hits give low values 0.972 | locus YBR135W, strain CKS1, hits give low values 0.983 | locus YBR136W, strain MEC1, hits give low values 0.986 | locus YBR160W, strain CDC28, hits give low values 0.983 | locus YDL017W, strain CDC7, hits give low values 0.983 | locus YDL028C, strain MPS1, hits give low values 0.987 | locus YDL101C, strain DUN1, hits give low values 0.975 | locus YDL108W, strain KIN28, hits give low values 0.985 | locus YDL132W, strain cdc53, hits give low values 0.983 | locus YDL214C, strain PRR2, hits give low values 0.894 | locus YDR052C, strain DBF4, hits give low values 0.99 | locus YDR054C, strain cdc34, hits give low values 0.969 | locus YDR226W, strain ADK1, hits give low values 0.981 | locus YDR477W, strain SNF1, hits give low values 0.926 | locus YER123W, strain YCK3, hits give low values 0.872 | locus YER133W, strain GLC7, hits give low values 0.911 | locus YFL009W, strain cdc4, hits give low values 0.98 | locus YFL029C, strain CAK1, hits give low values 0.977 | locus YFR003C, strain YPI1, hits give low values 0.981 | locus YFR019W, strain FAB1, hits give low values 0.932 | locus YFR028C, strain CDC14, hits give low values 0.986 | locus YGR040W, strain KSS1, hits give low values 0.941 | locus YGR052W, strain FMP48, hits give low values 0.92 | locus YGR092W, strain DBF2, hits give low values 0.925 | locus YHR079C, strain IRE1, hits give low values 0.78 | locus YHR082C, strain KSP1, hits give low values 0.932 | locus YHR205W, strain SCH9, hits give low values 0.743 | locus YIL147C, strain SLN1, hits give low values 0.99 | locus YJL095W, strain BCK1, hits give low values 0.854 | locus YJL128C, strain PBS2, hits give low values 0.954 | locus YJL157C, strain FAR1, hits give low values 0.896 | locus YJR016C, strain ILV3, hits give low values 0.985 | locus YJR066W, strain TOR1 (second series), hits give low values 0.808 | locus YJR066W, strain TOR1, hits give low values 0.893 | locus YKL048C, strain ELM1, hits give low values 0.958 | locus YKL067W, strain YNK1, hits give low values 0.909 | locus YKL101W, strain HSL1, hits give low values 0.927 | locus YKL193C, strain SDS22, hits give low values 0.986 | locus YKL203C, strain TOR2, hits give low values 0.975 | locus YLR133W, strain CKI1, hits give low values 0.905 | locus YLR403W, strain SFP1, hits give low values 0.901 | locus YML070W, strain DAK1, hits give low values 0.877 | locus YMR001C, strain CDC5, hits give low values 0.978 | locus YMR205C, strain PFK2 (second series), hits give low values 0.936 | locus YMR277W, strain FCP1, hits give low values 0.988 | locus YNL006W, strain LST8, hits give low values 0.979 | locus YNL020C, strain ARK1, hits give low values 0.911 | locus YNL161W, strain CBK1, hits give low values 0.962 | locus YNL183C, strain NPR1, hits give low values 0.923 | locus YNL207W, strain RIO2, hits give low values 0.988 | locus YNL222W, strain SSU72, hits give low values 0.981 | locus YNL307C, strain MCK1 (second series), hits give low values 0.92 | locus YOL078W, strain AVO1, hits give low values 0.981 | locus YOL136C, strain PFK27, hits give low values 0.83 | locus YOR061W, strain CKA2, hits give low values 0.953 | locus YOR119C, strain RIO1, hits give low values 0.996 | locus YOR231W, strain MKK1, hits give low values 0.811 | locus YOR329C, strain SCD5, hits give low values 0.972 | locus YPL031C, strain PHO85, hits give low values 0.912 | locus YPL153C, strain RAD53, hits give low values 0.942 | locus YPL204W, strain HRR25, hits give low values 0.882 | locus YPL209C, strain IPL1, hits give low values 0.979 | locus YPR025C, strain CCL1, hits give low values 0.972 | locus YPR106W, strain ISR1, hits give low values 0.985 | locus YPR111W, strain DBF20, hits give low values 0.979 | strain NNK1, hits give low values 0.981 | strain TSCII, hits give low values 0.983
